What all share (type): functional
Assay [1] concerns the target Solute carrier family 2, facilitated glucose transporter member 1 (Homo sapiens) (UniProt P11166). Put plainly: ST_JUDE_LEISH: Cytotoxicity at 2uM final concentration against transgenic Leishmania Mexicana promastigotes LmGLUT1 that are glucose transport deficient and complemented with the human glucose transporter GLUT1. Activity is measured by DNA content using SYBR green in vitro.

The target of assay [2] is Hexose transporter 1 (Plasmodium falciparum) (UniProt O97467). Put plainly: ST_JUDE_LEISH: Cytotoxicity at 2uM final concentration against transgenic Leishmania Mexicana promastigotes LmPfHT that are glucose transport deficient and complemented with the Plasmodium falciparum hexose transporter. Activity is measured by DNA content using SYBR green in vitro.
Assay [3] deals with Glucose transporter (Leishmania mexicana) (UniProt O61059). Kind of assay: ST_JUDE_LEISH: Cytotoxicity at 2uM final concentration against transgenic Leishmania Mexicana promastigotes LmGT2 that are glucose transport deficient and complemented with the L. Mexicana glucose transporter 2. Activity is measured by DNA content using SYBR green in vitro.

Usually inhibition stands for the drop in the measured response relative to a control, in per cent.

Sequence of Solute carrier family 2, facilitated glucose transporter member 1 (Homo sapiens) (P11166 whole entry): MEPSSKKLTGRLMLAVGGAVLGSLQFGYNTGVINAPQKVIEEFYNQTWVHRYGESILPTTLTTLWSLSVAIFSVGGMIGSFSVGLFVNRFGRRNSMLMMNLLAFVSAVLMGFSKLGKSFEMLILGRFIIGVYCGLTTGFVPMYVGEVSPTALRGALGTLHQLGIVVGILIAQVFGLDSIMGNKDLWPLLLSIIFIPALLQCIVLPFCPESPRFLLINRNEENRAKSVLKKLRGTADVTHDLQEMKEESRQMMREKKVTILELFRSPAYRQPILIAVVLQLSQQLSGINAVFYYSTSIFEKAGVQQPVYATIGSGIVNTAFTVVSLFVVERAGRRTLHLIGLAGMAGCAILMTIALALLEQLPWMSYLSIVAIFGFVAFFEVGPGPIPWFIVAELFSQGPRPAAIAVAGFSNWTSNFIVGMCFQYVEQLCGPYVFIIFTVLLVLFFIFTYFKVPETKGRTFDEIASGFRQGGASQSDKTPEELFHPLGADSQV

On to `CC(O)C1CCCCN1C(=O)c1ccc(-c2cccc(-c3nc4cc(F)ccc4[nH]3)c2)cc1` (centres undefined), for which the inhibition in assay [1] came out at 3.01%; in assay [2], 2.87%; in assay [3] it was 3.89%.
As to `CC1(C)CCNc2cc(NC(=O)c3ccc(-c4ncccc4C(F)(F)F)cc3)ccc21`, the inhibition in assay [1] was found to be 2.63%; in assay [2], 1.14%; in assay [3], 0.73%.
The corresponding values for `CCc1ccccc1-c1csc(C(=O)NCC2CCN(Cc3ccc(C(C)(C)C)cc3)C2)c1` (centres undefined) are 6.04%, 4.94% and 4.81%.
In the same order, the values of `CCCCCCN1CCC(NCc2ccc(C(F)(F)F)cc2)CC1` are 2.05%, 1.54% and 5.77%.
Consider `Cc1nc(C)c(-c2ccc(Oc3ccc([S+](C)[O-])cc3)cc2)c(O)c1Br` (centres undefined), for which the inhibition stood at 3.66% in assay [1], 3.7% in assay [2] and 3.99% in assay [3].
In the same order, the values of `Cc1cnc(Nc2ccccc2)nc1NCCC(=O)Nc1ccccc1` are 6.97%, 8.48% and 3.62%.
The corresponding values for `N#Cc1ccc(Cn2ccc3c4c(N)nc(N)nc4ccc32)cc1` are 82.6%, 84.2% and 77.7%.
In the same order, the values of `CN1CCN(CCCNCc2cccc(Nc3nccc(Nc4ccc(Oc5ccccc5)cc4)n3)c2)CC1` are 1.12%, 2.79% and 0.79%.
Regarding `Oc1ccc(CCNc2nc(NCc3ccccc3-c3ccccc3)nc(N3CCCNCC3)n2)cc1`, the inhibition amounted to 0.19% in assay [1], 2.05% in assay [2] and 0.48% in assay [3].
Turning to `Cc1c(CNCCN2CCCCC2)c(C(=O)O)c(C)n1Cc1ccc(Cl)cc1`, the values for the inhibition in assay [1], in assay [2] and in assay [3] were -0.09%, 0.33% and 0.22%, respectively.
The corresponding values for `CC(C)CCNC(=O)C1Cc2c([nH]c3ccc(Br)cc23)C2(CCN(CCc3ccccc3)CC2)N1` (centres undefined) are 1.72%, 0.42% and 0.26%.
With `CCCc1cc(=O)[nH]c(-n2nc(C)cc2NC(=O)C(CC)c2ccccc2)n1` (centres undefined), the inhibition in assay [1] was 35%; in assay [2], 38.3%; in assay [3], 4.69%.
Consider `Ic1cc(CNC2CCCCC2)ccc1OCc1cccc(COc2ccc(CNC3CCCCC3)cc2I)c1`, for which the inhibition in assay [1] came to 4.09%; in assay [2] it was 3.76%; in assay [3], 2.65%.
